Compound activity from PubChem BioAssay.
This is a sample that favours compounds with a hit; in the whole collection about 17% have one here.
HT1080 IDH1KD tx: kills HT-1080 cells with IDH1 knockdown | Potency, µM (series often up to 46.1 µM), without a hit: top-dose activity, negative = toxicity, usual class: cytotoxic | hit rate 2% among 360,000 | AID 686971 | HT-1080 IDH1 knockdown viability, ATP luminescence, 48 h;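 note: 0% = DMSO wells and -100% = cell-free medium wells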
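Viability of IDH1-knockdown HT-1080 fibrosarcoma cells was assessed by CellTiter-Glo after 48 h at 37 °C with titrated compound; concentration-effect curves were classified by fit quality and response size.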
DT40 TDP1 CPT: DT40-hTDP1 cell growth loss with CPT | chicken DT40 Tdp1-/-;hTDP1 cells + 20 nM CPT, ATP luminescence, 48 h | Potency, µM (top dose mostly 46.2 µM), for the others: at the highest dose activity change, negative = growth inhibition, usual class: inhibitors | hit rate 12% among 420,000 | AID 686979; note: % is set by controls: 0 for no effect and ±100 for the full control effect; nearly all actives have a fitted effect of over 55% in size
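Cell growth measured by CellTiter-Glo luminescence after a minimum 48 h, 37 C compound exposure with 20 nM CPT in Tdp1-knockout DT40 cells stably expressing hTDP1, seeded 400/well; qHTS titration format.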
HT1080NT lethal: kills 2HG-producing HT-1080-NT fibrosarcoma cells | Potency, µM (titrated, usually from 46.1 µM), for the others: at the highest dose activity, negative = less viability, usual class: cytotoxic | hit rate 1.6% among 360,000 | HT-1080-NT fibrosarcoma viability, CellTiter-Glo ATP luminescence, 48 h;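 note: NT is the 2HG producing partner of a matched IDH1 knockdown line; 0% = DMSO-treated cells and -100% = media-only wells without cells; nearly all actives have a fitted effect of over 55% in size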
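Toxicity toward the 2HG-producing NT line was scored as %Activity, normalised to DMSO and no-cell wells, from CellTiter-Glo luminescence after 48 hours' treatment.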
TGFb SMAD3 inh: TGF-b pathway inhibition. HepG2 CAGA-GFP TGF-b/SMAD3 reporter, GFP fluorescence, 18 h; TGF-beta stimulated, 500 pg/mL final. Potency, µM (top dose mostly 46.1 µM), without a hit: top-dose activity, negative = inhibition, most hits filed as inhibitors. hit rate 1.2% among 410,000; note: % is set by controls: 0 for no effect and ±100 for the full control effect; nearly all actives have a fitted effect of over 65% in size
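Per well, imaged GFP fluorescence of HEPG2 CAGA-GFP cells gives the signal; cells get compound, then TGF-beta (500 pg/mL final), 18 h at 37 degrees C; %Activity versus -TGF-beta and +DMSO controls.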
HepG2 viability: kills HepG2 cells in TGF-b inhibitor counter-screen. AID 588856. HepG2 CAGA-GFP viability, ATP luminescence, 18 h. Potency, µM (series often up to 46.1 µM), without a hit: at the highest dose activity change, negative = cytotoxicity, hits mostly cytotoxic. hit rate 0.76% among 410,000
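CellTiter-Glo luminescence gave cytotoxicity after 18 hours at 37 degrees C. The cells were HepG2 CAGA-GFP in 1% FBS DMEM, stimulated with 500 pg/mL TGF-beta after compound addition. %Activity was normalised to no-cell wells (complete cell-killing) and DMSO (no toxicity), and curves were fitted and classified.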
TDP1 cell noCPT: qHTS for Inhibitors of human tyrosyl-DNA phosphodiesterase 1 (TDP1): qHTS in cells in absence of CPT. DT40 Tdp1-/- hTDP1 cells, no CPT, ATP luminescence, 48 h. Potency, µM (titrated, usually from 46.2 µM), for the others: top-dose activity change, negative = growth inhibition, usual class: inhibitors. hit rate 15% among 420,000. AID 686978, 2013; note: % is set by controls: 0 for no effect and ±100 for the full control effect; nearly all actives have a fitted effect of over 55% in size
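DT40 Tdp1-/-;hTDP1 cells, no CPT (DMSO vehicle only), 400 cells/well; compounds pin-transferred; ≥48 hr, 37 °C; CellTiter-Glo 30 min RT dark, luminescence read.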
* hit, by the source's call; ? = inconclusive; . = no result shown; [ ] = dose if it differs, or a comment. Calls come from the whole dose curve; as a rule, active = well fitted curve in the direction sought with a large enough effect; inconclusive = small, poorly fitted or top-dose-only effect, or another doubt; inactive = no such curve, though single readings can be large; an effect the other way counts as inactive or inconclusive. Potency is the fitted concentration of half-maximal effect.

SMILES | HT1080 IDH1KD tx | DT40 TDP1 CPT | HT1080NT lethal | TGFb SMAD3 inh | HepG2 viability | TDP1 cell noCPT
CCOc1ccc(C(CC(=O)O)NS(=O)(=O)c2ccc(C)cc2)cc1OC (stereo not drawn) | 9% | 21µM* | 13% | 0% | -8% | ?
Cc1ccc(C(=O)Nc2cc3cc(Cl)ccc3oc2=O)cc1 | . | 1.2µM* | . | 0% | 5% | 1.5µM*
COc1ccc(NC(=O)c2oc3ccccc3c2NC(=O)Cc2coc3cc(C)ccc23)cc1 | . | ? | . | 5% | -11% | 12µM*
O=C(Nc1ccc(F)cc1)C(CCc1ccccc1)N1CCN(c2ccncc2)CC1 (stereo not drawn) | ? | 16µM* | 21µM* | . | . | 23µM*
CCCC(=O)NC(c1ccc2c(c1)OCO2)c1cc(Cl)c2cccnc2c1O (stereo not drawn) | 3.7µM* | 4.6µM* | 8.2µM* | ? | -7% | 3.7µM*
CCOc1ccc(NC(=O)CN(C)C(=O)c2cn(-c3ccc(F)cc3)nc2-c2cccc(OC)c2)cc1OCC | -12% | ? | -11% | ? | -13% | ?
COc1ccccc1NC(=O)CN1CCOCC1 | 4% | 14% | 7% | 0% | 7.9µM* | 15%
COc1ccc(N2CCN(C(=O)c3csc4ccccc34)CC2)cc1 | 12% | -21% | 9% | -6% | -6% | ?
Cc1cc(S(=O)(=O)N2CCN(CC(=O)N(C)Cc3ccccc3)CC2)ccc1Br | -12% | ? | 3% | 0% | -8% | 15µM*
CCCCN(Cc1ccc(Cl)c(Cl)c1)c1ccc(Br)cn1 | 20% | -3% | 9% | . | . | ?
CCOC(=O)c1cc(Cl)c2c(ccc3ccccc32)n1 | 8% | 0% | 8% | -5% | -17% | -16%
Cc1nc(C)c(C(=O)N/N=C/c2ccco2)s1 | 21% | 34% | 12% | -17% | -10% | ?
COc1cc2ccc(C=O)cc2cc1OC | -4% | 16% | 0% | -13% | -23% | 14%
CCc1ccc(C(C(=O)NC2CCCC2)N(C(=O)/C=C/C(=O)Nc2cc(C)on2)c2ccccc2C)cc1 (stereo not drawn) | 2% | 16µM* | 4% | ? | -6% | 16µM*
COc1ccc(C(=O)NCCn2cc(SCC(=O)Nc3ccc(C)cc3)c3ccccc32)cc1 | . | ? | . | ? | -3% | ?
CCCNC(=O)C1CC(c2ccc(C(F)(F)F)cc2)=NO1 (stereo not drawn) | 14% | 12µM* | 15% | -2% | 3% | 12µM*
CC(C)[C@H](NC(=O)c1ccco1)C(=O)OCC(=O)c1ccc(Br)s1 | 3% | -5% | -3% | ? | 0% | 3%
CCN1CCN(c2ccc(Nc3ccnc4ccccc34)cc2)CC1 | ? | 12µM* | -43% | ? | -24% | 5.8µM*
Cc1cccc(Nc2nc(-c3ccc(F)cc3)cs2)n1 | -15% | 12µM* | -3% | 0% | -15% | ?
CC(=O)Nc1ccc(-c2ccnc3c2CC(C)(C(=O)Nc2ccc(Cl)cc2)O3)cc1 (stereo not drawn) | ? | ? | ? | -7% | -10% | -24%
Oc1ccc2ccccc2c1CNc1ccc(Br)cc1 | -26% | 16µM* | ? | ? | -57% | ?
CC(C)(C)n1cnc2cc(NCc3ccccc3Cl)ccc21 | . | ? | . | -20% | -33% | 15µM*
CCOc1ccc(-c2nonc2NC(=O)c2ccco2)cc1 | 6% | 9% | ? | -10% | 2% | 9%
CCc1cccc(NC(=O)c2ccc(CNS(=O)(=O)c3ccc4c(c3)C(C)(C)C(=O)N4C)cc2)c1 | . | ? | . | ? | -35% | 16µM*
CCOc1ccc(NC(=O)COC(=O)C23CC4CC(CC(C4)C2)C3)c([N+](=O)[O-])c1 | -3% | 18µM* | 1% | -15% | 1% | ?
SMILES | HT1080 IDH1KD tx | DT40 TDP1 CPT | HT1080NT lethal | TGFb SMAD3 inh | HepG2 viability | TDP1 cell noCPT
O=C(Nc1ccc(N2CCN(C(=O)c3ccco3)CC2)c(Cl)c1)c1cccs1 | -28% | 21µM* | ? | 4% | -35% | 21µM*
CCOc1ccccc1CN1CCc2nc(N3CCN(C)CC3)ncc2C1 | . | ? | . | -3% | -6% | ?
COc1ccccc1N1CCN(c2nc(C)nc3c2oc2ccccc23)CC1 | 1.3µM* | 3.2µM* | 1.1µM* | ? | -52% | 2.8µM*
CCc1nnc(NC(=O)CSc2nc3[nH]c(=O)cc(O)c3s2)s1 | 19% | 6.5µM* | 15% | -1% | 4% | 6.5µM*
C[n+]1c2n(c3ccccc31)N=C(c1ccccc1)CS2 | ? | 2.3µM* | ? | ? | -40% | 2.3µM*
COc1ccc(CN2CCN(C(=O)c3ccccc3C(=O)c3ccccc3)CC2)cc1F | -9% | ? | 0% | 3% | -30% | ?
O=C(Nc1cc(Oc2ccccc2)cc([N+](=O)[O-])c1)C12CC3CC(C1)CC(n1cnc(Cl)n1)(C3)C2 | -16% | ? | -16% | -18% | 2% | ?
CCC(O)c1nc2ccccc2n1Cc1cccc(Cl)c1 (stereo not drawn) | . | ? | . | -29% | -25% | 18µM*
CCCS(=O)(=O)NCc1c(C)ncc2c1CCN(C(=O)c1ccc3[nH]c4c(c3c1)CCCC4)C2 | . | 4%[9.04 µM] | . | . | . | ?
CCOC(=O)c1ccccc1NC(=O)COC(=O)c1cc([N+](=O)[O-])ccc1N1CCOCC1 | -15% | ? | -6% | -14% | 0% | 6.5µM*
C[C@H](NC(=O)OC(C)(C)C)C(=O)NCC1CCC(C(=O)N[C@@H](Cc2ccccc2)C(=O)O)CC1 (stereo partly drawn) | 5% | -1% | 9% | -1% | -9% | -21%
Cc1cc(N2CCCC2)nc(SCC(=O)c2ccccc2)n1 | -11% | ? | 2% | 7% | -5% | 23µM*
COc1cccc2sc(N(Cc3cccnc3)C(=O)c3ccc4c(c3)OCCO4)nc12 | . | ? | . | -14% | -25% | 16µM*
N#Cc1cc(-c2ccccc2)cnc1Cl | -17% | -13% | -2% | -17% | -21% | -1%
COc1ccc(-c2nc3n(c2C)CCC3)cc1 | 13% | 0% | 16% | 7% | 4% | -28%
COc1ccc(F)cc1C(=O)C1CCCN(C(=O)c2ccccc2N(C)C)C1 (stereo not drawn) | -1% | ? | ? | ? | -52% | 18µM*
OCCN=c1cc(-c2ccccc2)oc2ccc(Cl)cc12 | -26% | ? | -30% | ? | -29% | 16µM*
CC1CCN(S(=O)(=O)c2cn(CC(=O)Nc3ccc(F)c(Cl)c3)c(=O)c3ccccc23)CC1 | . | 23µM* | . | ? | -23% | 23µM*
